Assay results from PubChem BioAssay AID1159580 (chemical genetic matrix, 2015).
Screen size: about 5,500 compounds; about 2,000 (36%) were called active. Roughly 18% stayed inconclusive and do not appear here. Rule as the data show it: active = normalized growth mostly below about 0.91 (no sharp cut-off); inconclusive = no clear call, values can overlap the other calls; inactive = mostly above about 0.92. Some of the results follow.

Assay: chemical genetic growth profiling, strain panel (AID 1159580);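 also: tested at 20 µM; growth read once vehicle control cultures reached saturation at 30 °C; 1 = growth at the plate median or of vehicle wells; lower values mean less growth of the strain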
Settings: S. cerevisiae deletion strains, growth OD
[1] = locus YHR030C, strain SLT2, stronger effect = lower value
[2] = locus YHR079C, strain IRE1, stronger effect = lower value
[3] = locus YJL095W, strain BCK1, stronger effect = lower value
[4] = locus YJR066W, strain TOR1, stronger effect = lower value
[5] = locus YLR113W, strain HOG1, stronger effect = lower value
[6] = locus YNL183C, strain NPR1, stronger effect = lower value
[7] = locus YOR231W, strain MKK1, stronger effect = lower value
[8] = locus YPL256C, strain CLN2, stronger effect = lower value

Measured: normalized growth

CCCCCCCCCCCCCCC(C(=O)O)C(O)(CC(=O)OC)C(=O)O (stereo not drawn)
inactive: locus YAL021C, strain ccr4, stronger effect = lower value 1.04 | locus YAL026C, strain drs2, stronger effect = lower value 0.997 | locus YAL030W, strain snc1, stronger effect = lower value 1 | locus YBL061C, strain skt5, stronger effect = lower value 0.97 | locus YBR009C, strain hhf1, stronger effect = lower value 0.955 | locus YBR023C, strain chs3, stronger effect = lower value 0.967 | locus YBR171W, strain sec66, stronger effect = lower value 0.999 | locus YBR231C, strain swc5, stronger effect = lower value 0.986 | locus YBR279W, strain paf1, stronger effect = lower value 0.988 | locus YCL011C, strain gbp2, stronger effect = lower value 1 | locus YCL016C, strain dcc1, stronger effect = lower value 1.01 | locus YCL061C, strain MRC1, stronger effect = lower value 0.986 | locus YCL069W, strain vba3, stronger effect = lower value 1.02 | locus YCR088W, strain abp1, stronger effect = lower value 1.02 | locus YDL005C, strain med2, stronger effect = lower value 0.987 | locus YDL040C, strain nat1, stronger effect = lower value 0.985 | locus YDR001C, strain nth1, stronger effect = lower value 1.02 | locus YDR069C, strain doa4, stronger effect = lower value 1.07 | locus YDR137W, strain rgp1, stronger effect = lower value 0.999 | locus YDR159W, strain sac3, stronger effect = lower value 0.996 | locus YDR195W, strain ref2 1.03 | locus YDR297W, strain sur2, stronger effect = lower value 0.994 | locus YDR334W, strain swr1, stronger effect = lower value 1.01 | locus YDR335W, strain msn5, stronger effect = lower value 0.977 | locus YDR392W, strain spt3, stronger effect = lower value 0.857 | locus YEL003W, strain gim4, stronger effect = lower value 0.98 | locus YEL037C, strain rad23, stronger effect = lower value 1 | locus YEL061C, strain CIN8 (second series), stronger effect = lower value 1.01 | locus YER015W, strain faa2, stronger effect = lower value 1 | locus YER016W, strain bim1, stronger effect = lower value 1 | locus YER111C, strain swi4, stronger effect = lower value 0.964 | locus YER155C, strain BEM2 (second series), stronger effect = lower value 0.981 | locus YFR010W, strain ubp6, stronger effect = lower value 1.08 | locus YGL167C, strain pmr1, stronger effect = lower value 0.981 | locus YGL173C, strain kem1, stronger effect = lower value 0.958 | locus YGL227W, strain vid30, stronger effect = lower value 1 | locus YGL240W, strain doc1, stronger effect = lower value 0.987 | locus YGL253W, strain hxk2, stronger effect = lower value 0.966 | locus YHR027C, strain rpn1, stronger effect = lower value 0.994 | [1] 0.973 | [2] 1 | locus YHR142W, strain chs7, stronger effect = lower value 0.927 | locus YJL092W, strain hpr5, stronger effect = lower value 1.01 | locus YJL095W, strain BCK1 (second series), stronger effect = lower value 1 | [3] 0.952 | locus YJL115W, strain asf1, stronger effect = lower value 0.976 | locus YJL154C, strain vps35, stronger effect = lower value 1.01 | locus YJL164C, strain tpk1, stronger effect = lower value 0.979 | locus YJL166W, strain qcr8, stronger effect = lower value 0.976 | locus YJL187C, strain SWE1, stronger effect = lower value 0.995 | [4] 0.898 | locus YKL160W, strain elf1, stronger effect = lower value 0.99 | locus YKR026C, strain gcn3, stronger effect = lower value 0.999 | locus YKR091W, strain srl3, stronger effect = lower value 1.01 | locus YLL001W, strain dnm1, stronger effect = lower value 0.992 | locus YLL026W, stronger effect = lower value 0.997 | locus YLL041C, strain sdh2, stronger effect = lower value 1.01 | locus YLR027C, strain aat2, stronger effect = lower value 0.969 | [5] 1.02 | locus YLR221C, strain rsa3, stronger effect = lower value 0.947 | locus YLR258W, strain gsy2, stronger effect = lower value 1 | locus YLR262C, strain YPT6 (second series), stronger effect = lower value 0.986 | locus YLR320W, strain mms22, stronger effect = lower value 0.996 | locus YLR342W, strain FKS1, stronger effect = lower value 1 | locus YLR357W, strain rsc2, stronger effect = lower value 0.926 | locus YLR370C, strain arc18, stronger effect = lower value 1.01 | locus YLR384C, strain iki3, stronger effect = lower value 1 | locus YML120C, strain ndi1, stronger effect = lower value 1.02 | locus YMR125W, strain sto1, stronger effect = lower value 1.01 | locus YMR129W, stronger effect = lower value 1.01 | locus YMR205C, strain PFK2, stronger effect = lower value 1.04 | locus YMR231W, strain pep5, stronger effect = lower value 0.941 | locus YNL071W, strain lat1, stronger effect = lower value 1.02 | [6] 0.871 | locus YNL209W, strain ssb2, stronger effect = lower value 1.01 | locus YNL248C, strain rpa49, stronger effect = lower value 0.996 | locus YNL322C, strain KRE1 (second series), stronger effect = lower value 1.02 | locus YNR049C, strain mso1, stronger effect = lower value 0.999 | locus YOR001W, strain rrp6, stronger effect = lower value 0.981 | locus YOR070C, strain gyp1, stronger effect = lower value 0.985 | locus YOR080W, strain dia2, stronger effect = lower value 0.994 | locus YOR083W, strain WHI5, stronger effect = lower value 0.967 | locus YOR106W, strain vam3, stronger effect = lower value 0.982 | [7] 1.02 | locus YOR265W, strain rbl2, stronger effect = lower value 1 | locus YOR290C, strain snf2, stronger effect = lower value 1.04 | locus YPL051W, strain arl3, stronger effect = lower value 0.95 | locus YPL078C, strain atp4, stronger effect = lower value 0.996 | locus YPL106C, strain sse1, stronger effect = lower value 0.976 | locus YPL240C, strain hsp82, stronger effect = lower value 1 | [8] 0.999
active: locus YHR013C, strain ard1, stronger effect = lower value 1.62 [resistant] | locus YJL129C, strain trk1, stronger effect = lower value 0.869 | locus YMR058W, strain fet3, stronger effect = lower value 0.9 | locus YOR270C, strain vph1, stronger effect = lower value 1.45 [resistant]

CCCCC[C@H](CC(=O)O)C(=O)O
inactive: [1] 1.04 | [2] 1.03 | [3] 1.04 | [4] 1.03 | [5] 0.945 | [6] 0.989 | [7] 1.05 | [8] 1.02
